# Screening data from PubChem BioAssay.
# In the library only some 3% were active in any assay of this set; here they are far more common.
# DAGLB inhibitor = diacylglycerol lipase beta (human) inhibition; Q8NCG7; HEK293T DAGLB membrane lysate, EnzChek fluorogenic substrate; inhibition, % at 5.17 µM; 0.059% of 340,000 active; in the data active = inhibition above about 34%;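 also: 0% = enzyme with vehicle and 100% = wells lacking enzyme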
# Target sequence (Q8NCG7 whole entry, looked up): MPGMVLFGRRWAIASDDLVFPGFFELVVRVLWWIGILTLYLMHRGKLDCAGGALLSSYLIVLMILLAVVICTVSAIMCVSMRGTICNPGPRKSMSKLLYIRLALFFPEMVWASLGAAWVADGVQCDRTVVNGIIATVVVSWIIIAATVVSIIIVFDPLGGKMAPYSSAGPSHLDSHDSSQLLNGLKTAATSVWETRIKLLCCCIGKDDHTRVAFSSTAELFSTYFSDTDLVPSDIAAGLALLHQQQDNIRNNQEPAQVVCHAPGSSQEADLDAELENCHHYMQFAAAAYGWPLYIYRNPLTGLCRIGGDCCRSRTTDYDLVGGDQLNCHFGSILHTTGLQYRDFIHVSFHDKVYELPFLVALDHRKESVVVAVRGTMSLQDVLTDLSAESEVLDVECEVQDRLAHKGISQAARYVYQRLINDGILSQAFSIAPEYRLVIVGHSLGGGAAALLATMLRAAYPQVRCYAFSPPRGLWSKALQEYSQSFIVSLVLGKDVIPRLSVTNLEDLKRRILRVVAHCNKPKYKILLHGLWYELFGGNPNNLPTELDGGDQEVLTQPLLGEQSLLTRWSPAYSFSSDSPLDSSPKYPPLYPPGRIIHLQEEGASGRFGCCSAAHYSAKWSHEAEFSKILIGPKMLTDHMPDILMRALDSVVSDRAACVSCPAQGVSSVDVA
# pPAFAH FP inh = inhibitors of human plasma PAF acetylhydrolase (pPAFAH) | recombinant pPAFAH, FP-rhodamine probe fluorescence polarization | inhibition, % at 3.39 µM | 1.5% of 330,000 active;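 active = inhibition above the mean inhibition across the screen plus 3 SD, cut at about 25% in these data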;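 also: inhibitors block binding of the rhodamine activity-based probe so polarization drops; 0% = enzyme with DMSO and 100% = wells lacking pPAFAH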
# PAFAH1B2 inh = PAFAH1B2 (human) inhibition | P68402 | recombinant PAFAH1B2, FP-rhodamine activity probe, fluorescence polarization | inhibition, % at 3.39 µM | 1.2% of 340,000 active;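 active = inhibition above the mean of all tested compounds plus 3 SD, cut at about 24% in these data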;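 also: 0% = enzyme with DMSO and 100% = wells lacking PAFAH1B2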
# ATG4B inhibitor = blocks human ATG4B protease cleavage of LC3 substrate | inhibition, % at 8.33 µM | Q9Y4P1 | 0.51% of 340,000 active | AID 504462 | ATG4B cleavage of LC3-PLA2, NBD-HPC fluorescence, 1 h; in the data active = inhibition above about 40%
# PAFAH2 FP inh = PAFAH2 (human) inhibition; recombinant PAFAH2, FP-rhodamine activity probe, fluorescence polarization; inhibition, % at 3.39 µM; 0.99% of 340,000 active; AID 492956;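 active = inhibition above the mean over all tested compounds plus 3 SD, cut at about 30% in these data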;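 also: inhibitors block probe labeling of enzyme so polarization drops; 0% = enzyme with DMSO and 100% = wells lacking PAFAH2 protein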
# PAFAH1B3 FP inh = blocks human PAF acetylhydrolase 1B catalytic subunit 3; AID 492972; recombinant PAFAH1B3, FP-rhodamine probe, fluorescence polarization; 0.28% of 340,000 active; inhibition, % at 3.39 µM;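 active = inhibition above the screen-wide average of all tested compounds plus 3 SD, cut at about 25% in these data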;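 also: 0% = enzyme with DMSO only and 100% = wells lacking PAFAH1B3 protein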
# pPAFAH confirm = pPAFAH (human) inhibition, confirmed; recombinant pPAFAH, FP-Rh probe fluorescence polarization; inhibition, % at 3.39 µM; shares compounds with pPAFAH FP inh; 72% of 2,300 active; AID 463230;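 active = mean inhibition of the triplicate above the hit cutoff set for the earlier primary screen, cut at about 25% in these data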;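 also: 0% = enzyme with DMSO and 100% = wells lacking pPAFAH enzyme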
# Active calls of the source: *; i = inactive; · = no result given.
SMILES,DAGLB inhibitor,pPAFAH FP inh,PAFAH1B2 inh,ATG4B inhibitor,PAFAH2 FP inh,PAFAH1B3 FP inh,pPAFAH confirm
CCOc1ccc(N2CC(C(=O)Nc3ccc(F)cc3F)CC2=O)cc1 (stereo not drawn),-1,37*,1,8,-10,4,-5
O=C(NCc1ccc(F)cc1)C1CCCN1C(=O)Nc1cccc(F)c1 (stereo not drawn),-3,1,0,4,6,2,·
O=c1oc2c(CN3CCCCC3)c(O)ccc2c2c1CCCC2,1,38*,-1,0,0,-5,5
O=C(O)COCC(=O)N1CCCN(c2nccc(C(F)(F)F)n2)CC1,-2,-1,1,-6,6,-2,·
O=C(O)c1ccc2c(c1)[C@@H]1C=CC[C@@H]1[C@H](c1ccccn1)N2,2,64*,33*,11,49*,61*,15
O=C(Nc1cccc(Br)c1)c1ccc2c(c1)SC1=NS(=O)(=O)CCN12,1,1,0,-17,2,-6,·
CC(=O)Nc1ccc(Nc2nc(Cl)nc(Nc3ccc(NC(C)=O)cc3)n2)cc1,1,2,0,5,2,-4,·
O=C(NNC(=O)c1cc2ccccc2cc1O)Nc1ccccc1F,1,65*,3,-4,2,14,37*
CCOC(=O)c1c(NC(=O)Cn2ccsc2=N)sc(C)c1C,-2,0,5,-9,9,2,·
C[C@@H]1NC(=O)N[C@@H]1CCCCCC(=O)O,0,-1,-2,-7,-6,8,·
Cc1nnc(NC(=O)c2sc3nc(-c4cccs4)cc(C(F)(F)F)c3c2N)s1,-19,70*,2,30,15,11,73*
O=C(COC(=O)c1ccc2c(c1Cl)C(=O)c1ccccc1C2=O)NC1CCCCC1,3,53*,-5,13,44*,3,50*
CCN(CC)C(=O)c1cc(-c2ccc3c(c2)OCO3)on1,-4,1,-2,2,-1,4,·
O=C(Nc1cccc(-c2csc(Nc3ccc(Cl)cc3)n2)c1)c1cc([N+](=O)[O-])cc(C(F)(F)F)c1,-5,41*,39*,-11,52*,49*,21
CCc1ccc(NS(=O)(=O)c2ccc3c(c2)oc(=O)n3C)cc1,-1,58*,6,-12,1,5,47*
CN1CCN(CCCN2c3ccccc3Sc3ccc(C(F)(F)F)cc32)CC1,3,37*,3,-1,-1,9,30*
COc1cc(CNc2ccc(O)cc2)cc(Br)c1OCc1ccccc1,2,35*,8,-2,10,5,13
CN(C)c1ccc(C(=O)OCC(=O)NCCC2=CCCCC2)cc1,-5,38*,1,-1,80*,-1,24
CN1c2ccccc2C(C)(C)C12C=Nc1c(ccc3ccccc13)O2 (stereo not drawn),3,7,0,-3,0,13,·
O=S(=O)(Nc1cccc(-c2ccc(N3CCCCCC3)nn2)c1)c1ccc(F)cc1,0,20,17,-6,3,9,·
CCCCCCCC(=O)O,0,-1,0,-28,-1,3,·
C[C@H](CO)N1C[C@H](C)[C@H](CN(C)S(=O)(=O)c2ccc(Cl)cc2)OCc2cnnn2CCCC1=O,0,·,·,·,·,·,·
COCCn1c(SCCCC(=O)c2ccc(Br)cc2)nnc1-c1ccncc1,1,1,3,-5,10,10,·
COc1cc(CNCCO)cc(Br)c1OCc1ccccc1Cl,-1,12,-2,3,1,-6,·
O=C(O)/C(CC(=O)c1ccc(Cl)cc1)=N/Nc1ccc([N+](=O)[O-])cc1[N+](=O)[O-],26,35*,20,29,21,10,72*
SMILES,DAGLB inhibitor,pPAFAH FP inh,PAFAH1B2 inh,ATG4B inhibitor,PAFAH2 FP inh,PAFAH1B3 FP inh,pPAFAH confirm
CCC(=O)N(Cc1ccco1)c1nc(-c2ccccc2)cs1,-11,0,5,-7,-3,0,·
COc1ccc2ccc(C(C)(C(C)=O)C(=O)OC(C)C)cc2c1 (stereo not drawn),-9,-6,9,9,5,-6,·
Cc1cccc(N=C2NC(=O)/C(=C/C=C/c3ccco3)S2)c1,12,50*,10,28,32*,27*,25*
CN(c1ccc(OCC(=O)NC2CCC(O)CC2)cc1)S(=O)(=O)c1ccc(Cl)cc1 (stereo not drawn),0,37*,5,-4,-4,10,-2
O=C(Cc1ccccc1)NCC1COc2ccccc2O1 (stereo not drawn),1,1,4,15,5,8,·
CC(=O)Nc1cccc2ncccc12,-2,55*,-1,-3,0,3,7
Cc1cc(NC(=O)CCC(=O)N(Cc2ccco2)C2(C(=O)NC3CCCC3)CCCCC2)no1,2,4,10,-9,-6,6,·
CC(C)N(Cc1ccccc1)C(=O)CN1C(=O)NC2(CCCCCC2)C1=O,0,-2,14,-1,0,0,·
CCC(C)Sc1nc2c(c(=O)[nH]1)C(c1cccs1)C1=C(CCCC1=O)N2 (stereo not drawn),-1,38*,10,4,8,8,20
O=C(O/N=C1/CCCc2occc21)c1ccccc1,-4,6,-1,8,18,5,·
COc1cc(C(=S)N2CCN(c3ccccc3Cl)CC2)cc(O)c1O,15,42*,-4,0,8,1,64*
Clc1ccc(-c2nnc(N3CCCC3)nn2)cc1,7,50*,-1,-3,-2,2,7
COc1ccc(S(=O)(=O)Nc2ccc(F)cc2)cc1N(C)S(=O)(=O)c1ccc(Cl)cc1,-2,38*,-2,-5,6,3,35*
CCOC(=O)NC(=O)/C(C#N)=N\Nc1cccc(Cl)c1,8,9,-2,3,1,-3,·
CC(=O)N(c1ccccc1)C1CCCC1,0,-1,13,1,-1,4,·
COc1ccc(CCNC(=O)c2ccc3nc(-c4ccco4)c(-c4ccco4)nc3c2)cc1OC,6,44*,11,15,23,22,20
Cc1cnc(C2OCCO2)c2cccc([N+](=O)[O-])c12,-3,·,·,·,·,·,·
COc1cc(CCC(=O)N2CCN(c3ncccn3)CC2)cc(OC)c1OC,·,1,·,3,·,·,·
COc1ccc(-c2csc(Nc3ccc(S(=O)(=O)Nc4cc(C)on4)cc3)n2)cc1C,10,40*,14,5,37*,10,62*
O=C(NCCN1CCN(C(=O)c2ccc(F)cc2)CC1)c1ccc(F)cc1,0,4,-2,0,7,-13,·
COc1cc(/C=C2/SC(=S)N(Cc3ccccc3)C2=O)ccc1OCC(=O)O,4,49*,2,28,5,-4,28*
